The record followed here is PubChem BioAssay (Tox21).

Where “and” joins values, the source holds several entries; their conditions need not be identical. Equal values may be shown once. Records with an inconclusive call do not appear. Unmarked numbers belong to inactive results. Calls of active or inactive are those of the source. Calls come from the whole dose curve; as a rule, active = well fitted inhibition curve with a large enough effect in the signal ratio in the repeat runs (not every such curve was filed as active); inconclusive = weak or mixed curves, or effect the other way; inactive = no such curve, though single readings can be large or run the other way; the % refers to the signal ratio.
% is set by controls: 0 for no effect and ±100 for the full control effect; potency is the fitted concentration of half-maximal effect.

Sequence of Androgen receptor (Homo sapiens) (P10275 whole entry, looked up): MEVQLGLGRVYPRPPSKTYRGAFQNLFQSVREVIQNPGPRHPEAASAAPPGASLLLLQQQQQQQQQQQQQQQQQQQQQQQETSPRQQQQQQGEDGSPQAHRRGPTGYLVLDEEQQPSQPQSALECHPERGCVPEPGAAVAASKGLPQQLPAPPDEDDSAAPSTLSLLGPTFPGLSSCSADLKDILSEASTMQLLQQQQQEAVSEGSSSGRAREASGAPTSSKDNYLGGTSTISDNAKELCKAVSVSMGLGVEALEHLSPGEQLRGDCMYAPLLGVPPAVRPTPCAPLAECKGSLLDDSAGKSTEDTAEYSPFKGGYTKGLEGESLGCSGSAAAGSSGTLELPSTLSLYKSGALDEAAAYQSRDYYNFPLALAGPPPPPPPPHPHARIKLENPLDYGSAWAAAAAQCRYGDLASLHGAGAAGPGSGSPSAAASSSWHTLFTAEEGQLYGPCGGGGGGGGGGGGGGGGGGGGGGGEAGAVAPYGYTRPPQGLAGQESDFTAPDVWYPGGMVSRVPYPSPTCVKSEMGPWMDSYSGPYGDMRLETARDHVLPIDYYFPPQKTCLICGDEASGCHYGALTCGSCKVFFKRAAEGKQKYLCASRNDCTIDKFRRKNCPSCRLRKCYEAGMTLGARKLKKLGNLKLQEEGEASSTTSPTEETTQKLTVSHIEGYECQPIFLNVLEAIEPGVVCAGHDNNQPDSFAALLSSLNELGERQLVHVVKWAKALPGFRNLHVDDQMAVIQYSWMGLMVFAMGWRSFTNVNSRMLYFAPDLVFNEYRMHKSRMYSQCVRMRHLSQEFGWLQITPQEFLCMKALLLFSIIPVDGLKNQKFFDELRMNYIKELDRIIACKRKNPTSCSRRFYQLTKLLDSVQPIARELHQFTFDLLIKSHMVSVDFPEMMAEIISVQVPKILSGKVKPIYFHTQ

In this assay the target is Androgen receptor (Homo sapiens) (UniProt P10275). The experiment in a line: qHTS assay to identify small molecule antagonists of the androgen receptor (AR) signaling pathway (AID 743035). The note with it: HEK293 AR-UAS-bla, R1881-stimulated, beta-lactamase FRET, 16 h; series mostly up to 58.5 µM; activity change, negative = inhibition: at the top concentration. From the text:
National Center for Advancing Translational Sciences [NCATS]
NIH Chemical Genomics Center [NCGC]
U.S. Environmental Protection Agency [EPA]
National Institutes of Environmental Health Sciences [NIEHS]
National Toxicology Program [NTP]
U.S. Food and Drug Administration [FDA]
Androgen receptor (AR), a nuclear hormone receptor, plays a critical role in AR-dependent prostate cancer and other androgen related diseases. Endocrine disrupting chemicals (EDCs) and their interactions with steroid hormone receptors like AR may cause disruption of normal endocrine function as well as interfere with metabolic homeostasis, reproduction, developmental and behavioral functions. To identify the compounds that inhibit AR signaling, GeneBLAzer AR-UAS-bla-GripTite cell line (Invitrogen, Carlsbad, CA, USA) containing a beta-lactamase reporter gene under control of an Upstream Activator Sequence (UAS) stably integrated into HEK293 cells was used to screen the Tox21 10K compound library.
Tox21 Assay Protocol Summary:
AR-bla cells were dispensed at 2,000 cells/5 uL of assay medium per well into black wall/clear-bottom 1536-well plates using a Multidrop Combi (ThermoFisher Scientific, Waltham, MA) dispenser. After the assay plates were incubated at a 37C and 5% CO2 for 4 hr, 23 nL of compounds dissolved in DMSO, positive controls or DMSO only was transferred to the assay plate by a Pintool station (Kalypsys, San Diego, CA), followed by addition of 1 uL of agonist (R1881) in culture medium using a Bioraptr Flying Reagent Dispenser (FRD) workstation (Beckman Coulter, Indianapolis, IN, USA). The plates were incubated at a 37C and 5% CO2 for 16 h. After 1 uL of LiveBLAzerTM B/G FRET substrate was added using a Bioraptr FRD, the plates were incubated at room temperature for 2 h and fluorescence intensity was measured by an Envision plate reader (PerkinElmer, Shelton, CT).
(In qHTS, concentration-response curves come from the screen itself.)
With `CC(C)Oc1cc(-n2nc(C(C)(C)C)oc2=O)c(Cl)cc1Cl`, the Potency is 43 µM (active) and 12.3 µM (active).

Take `COP(=O)(OC)OC`: the “activity change, negative = inhibition” value is 9.85% [at 78.9 µM]. Turning to `CC(C)c1ccc(CO)cc1`, the Potency result is “inactive”. For the compound `c1cc(OCC2CO2)ccc1Cc1ccc(OCC2CO2)cc1` (configuration not stated), the Potency entry was “inactive”. Regarding `CCN(CC)C(=O)/C(Cl)=C(\C)OP(=O)(OC)OC`, the “activity change, negative = inhibition” value was -14.3%. On to `CCCCCCCCOC(=O)c1ccccc1C(=O)OCCCCCCCC`, for which the “activity change, negative = inhibition” value is -8.21%. Regarding `COP(=S)(OC)Oc1cc(Cl)c(Cl)cc1Cl`, the “activity change, negative = inhibition” value was 3.8%. Turning to `CCc1cccc(CC)c1N(COC)C(=O)CCl`, the Potency is 26.7 µM (active) and 38.9 µM (active). Take `O=C(O)CC[N+](=O)[O-]`: the Potency result was “inactive”. `CC(C)(OOC(C)(C)c1ccccc1)c1ccccc1`: the Potency entry was “inactive”. As for `C=C(C)[C@H]1Cc2c(ccc3c2O[C@@H]2COc4cc(OC)c(OC)cc4[C@@H]2C3=O)O1`, the Potency was 756 nM (active) and 279 nM (active). In the case of `Nc1ccncc1`, the Potency result is “inactive”.
